Where “and” joins values, the source holds several entries; their conditions need not be identical. Identical values can stand only once. Inconclusive results are not listed. Calls of active or inactive are those of the source. Unless noted, the rule behind the calls is not given here.
Assays:
[1] = Cy5 fluorescence interference with SSB-bound oligo, artefact control for HCV NS3 helicase inhibitor project, biochemical, NIH Clinical Collection, E. coli SSB (AID 743268)
[2] = test system: Hepatitis C virus NS3 helicase; assay: HCV NS3 helicase inhibitors, primary screen, biochemical, fluorescence polarization, NIH Clinical Collection (AID 743270); conditions: NS3 helicase binding to Cy5-dT15 DNA, stronger effect = higher value, concentration not given here
[3] = target: Single-stranded DNA-binding protein (Escherichia coli (strain K12)) (UniProt P0AGE0); assay: E. coli SSB displacement from DNA, counter-screen for HCV NS3 helicase inhibitor project, biochemical, fluorescence polarization, NIH Clinical Collection (AID 743271; in the data active = inhibition above about 28%); conditions: stronger effect = higher value, concentration not given here
[4] = fluorescence interference in NS3h assay format, artefact control for HCV NS3 helicase inhibitor project, biochemical, NIH Clinical Collection (AID 743272); conditions: fluorescence interference counterscreen, stronger effect = lower value;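 note: HCV NS3 helicase with a Cy5 labelled single stranded DNA probe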
F380Y/beta4 = assay: modulators of BK channel variants, profiling panel, selectivity assay, cell-based, U2OS BacMam, thallium flux, beta subunits (AID 1259406;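 active = thallium flux through the channel raised or lowered by more than 3 SD from vehicle-only wells, actives on both sides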;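 note: initial slope of Thallos dye fluorescence rise after thallium is added; log ratio against the mean of 0.3% DMSO vehicle wells on the same plate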); conditions: at 30 µM
[5] = target: Calcium-activated potassium channel subunit alpha-1 (Homo sapiens) + Leucine-rich repeat-containing protein 26 (Homo sapiens) (UniProt Q12791+Q2I0M4); assay: as above; conditions: F380Y/Slo1WT/gamma1, at 30 µM
R275C/beta4 = assay: as above; conditions: at 30 µM
[6] = test system: Aerobactin synthetase IucA (Klebsiella pneumoniae); assay: IucA aerobactin synthetase inhibitors, biochemical, Tocris library, absorbance (AID 1345561); conditions: purified IucA enzyme assay, absorbance (OD) read-out; stronger effect = lower value;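 tested at 8 µM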;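 note: 100% = enzyme without compound and 0% = no enzyme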
[7] = growth inhibition of DIPG glioma cells, dose response, cell-based, SU-DIPG-XVII, MIPE5.0, CellTiter-Glo, qHTS (AID 1347060; cut-off not given, nearly all actives have AC50 up to about 26 µM); conditions: SU-DIPG-XVII viability, CellTiter-Glo ATP luminescence
[8] = viability loss in pontine glioma line – cell-based, SU-DIPG-XXV, MIPE5.0, CellTiter-Glo, qHTS, dose response (AID 1347065; cut-off not given, nearly all actives have AC50 up to about 26 µM;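 note: cells exposed to compound for 48 hours before ATP readout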); conditions: CellTiter-Glo ATP luminescence
[9] = JHH-DIPG-1 glioma cell viability, MIPE5.0 library, CellTiter-Glo luminescence, qHTS (AID 1347067; cut-off not given, nearly all actives have AC50 up to about 26 µM;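 note: cells exposed to compound for 48 hours before readout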); conditions: JHH-DIPG-1 glioma viability, CellTiter-Glo ATP luminescence
[10] = SU-DIPG-XXV glioma cell viability, MIPE5.0 library, qHTS (AID 1347068; cut-off not given, nearly all actives have IC50 up to about 30 µM)
[11] = growth inhibition of DIPG glioma cells, dose response, cell-based, JHH-DIPG-1, MIPE4.0, CellTiter-Glo, qHTS (AID 1347062; cut-off not given, nearly all actives have AC50 up to about 27 µM); conditions: JHH-DIPG-1 viability, CellTiter-Glo ATP luminescence
[12] = growth inhibition of DIPG glioma cells, dose response, cell-based, SU-DIPG-IV, MIPE4.0, CellTiter-Glo, qHTS (AID 1347063; cut-off not given, nearly all actives have AC50 up to about 30 µM;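 note: compound exposure lasted 48 hours before the viability readout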); conditions: SU-DIPG-IV viability, CellTiter-Glo ATP luminescence
[13] = SU-DIPG-VI glioma cell viability, MIPE4.0 library, CellTiter-Glo luminescence, qHTS (AID 1347066; cut-off not given, nearly all actives have AC50 up to about 30 µM;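 note: cells exposed to compound for 48 hours before readout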); conditions: CellTiter-Glo ATP luminescence
[14] = growth inhibition of DIPG glioma cells, dose response, cell-based, SU-DIPG-XIII, MIPE4.0, CellTiter-Glo, qHTS (AID 1347061; cut-off not given, nearly all actives have AC50 up to about 37 µM;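 note: cells exposed to compound for 48 hours before readout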); conditions: SU-DIPG-XIII viability, CellTiter-Glo ATP luminescence
[15] = LFS_MB_P medulloblastoma growth inhibition, cell-based, chromothripsis tumors, cisplatin or BGB combos (AID 1671449; in the data active = inhibition above about 80%;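 note: cells exposed for 96 hours; 0% = vehicle DMSO and 100% = killing by high DMSO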); conditions: LFS_MB_P medulloblastoma cells
[16] = HDN33 neuroblastoma growth inhibition, cell-based, chromothripsis tumors, cisplatin or BGB combos (AID 1671450; in the data active = inhibition above about 80%;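 note: cells exposed to compound for four days; 0% = vehicle DMSO and 100% = cell killing by high DMSO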); conditions: HDN33 neuroblastoma cells, stronger effect = higher value
[17] = ICB984 medulloblastoma cell growth inhibition, synergistic combos for chromothripsis tumors, cisplatin or BGB combos (AID 1671451); conditions: ICB984 medulloblastoma cells, drug combinations, stronger effect = higher value;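 note: cells exposed for 96 hours before readout; 0% = vehicle DMSO and 100% = killing by high DMSO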
[18] = HTB85 osteosarcoma cell growth inhibition, synergistic combos for chromothripsis tumors, BGB or cisplatin IC20 combos (AID 1671453; in the data active = inhibition above about 80%;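 note: cells exposed for 96 hours before readout; 0% = vehicle DMSO and 100% = high DMSO killing control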); conditions: HTB85 osteosarcoma cells, drug combinations, stronger effect = higher value

Sequence of Calcium-activated potassium channel subunit alpha-1 (Homo sapiens) + Leucine-rich repeat-containing protein 26 (Homo sapiens) (Q2I0M4 whole entry, looked up, one chain of several): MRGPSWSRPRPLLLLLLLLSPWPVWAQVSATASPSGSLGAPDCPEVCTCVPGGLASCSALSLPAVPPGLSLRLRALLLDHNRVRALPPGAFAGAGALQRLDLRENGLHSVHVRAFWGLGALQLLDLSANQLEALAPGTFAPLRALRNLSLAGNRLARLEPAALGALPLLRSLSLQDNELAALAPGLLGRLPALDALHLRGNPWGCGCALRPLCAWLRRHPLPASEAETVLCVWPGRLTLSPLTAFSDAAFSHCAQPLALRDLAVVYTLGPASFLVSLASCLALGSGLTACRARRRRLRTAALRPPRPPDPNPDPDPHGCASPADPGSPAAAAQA

CCC(COC(=O)c1cc(OC)c(OC)c(OC)c1)(c1ccccc1)N(C)C (stereo not drawn)
active: log fold change Tl+ flux (F380Y/beta4) -0.301 | log fold change Tl+ flux [5] -0.141 | log fold change Tl+ flux (R275C/beta4) -0.198
inactive: fluorescence ratio [1] 0.98 | inhibition [2] -1.19% | inhibition [3] -0.87% | fluorescence ratio [4] 0.98

NN=C(N)N
inactive: remaining activity [6] 98% | outcome [7] | outcome [8] | outcome [9] | outcome [10]

CC(C)c1cccc(C(C)C)c1O
inactive: fluorescence ratio [1] 0.96 | inhibition [2] -1.36% | inhibition [3] 4.1% | fluorescence ratio [4] 0.87 | outcome [7] | outcome [11] | outcome [12] | outcome [8] | outcome [13] | outcome [9] | outcome [10] | log fold change Tl+ flux (F380Y/beta4) -0.00471 | log fold change Tl+ flux [5] -0.0487 | log fold change Tl+ flux (R275C/beta4) -0.0411

CN1C(=O)CN=C(c2ccccc2)c2cc([N+](=O)[O-])ccc21
inactive: fluorescence ratio [1] 1.07 | inhibition [2] 5.94% | inhibition [3] 1.44% | fluorescence ratio [4] 1.04 | log fold change Tl+ flux (F380Y/beta4) 0.0228 | log fold change Tl+ flux [5] -0.000886 | log fold change Tl+ flux (R275C/beta4) 0.0115

O=P1(NCCCl)OCCCN1CCCl (stereo not drawn)
-18.3% and -55.5%: inhibition ([16]; BGB combo, at 5 µM)
-25.4% and -47.2%: inhibition ([17]; cisplatin combo, at 0.05 µM)
-4.58% and -35.3%: inhibition ([16]; measured here: with cisplatin IC20 combination, at 0.5 µM)
-16.8% and -29.8%: inhibition ([18]; measured here: with BGB IC20, at 5 µM)
9.75% and -12.8%: inhibition ([18]; measured here: with cisplatin IC20, at 0.5 µM)
-44% and -49.9%: inhibition ([15]; measured here: combination with cisplatin, at 5 µM, stronger effect = higher value)
-28.2% and -28.3%: inhibition ([17]; cisplatin combo, at 0.5 µM)
-22.5% and -36.7%: inhibition ([15]; measured here: combination with BGB IC40, at 0.05 µM)
-24.7% and -29.3%: inhibition ([16]; single agent, at 5 µM)
-22%: inhibition ([15]; measured here: combination with BGB IC20, at 0.005 µM)
1.05% and -46.6%: inhibition ([18]; measured here: with cisplatin IC20, at 5 µM)
-25.4% and -42.1%: inhibition ([17]; BGB IC40 combo, at 0.05 µM)
-15% and -23.6%: inhibition ([15]; measured here: combination with BGB IC40, at 0.005 µM)
-4.46% and 4.1%: inhibition ([17]; measured here: 5 uM single agent, at 5 µM)
-14.3% and -32.8%: inhibition ([16]; cisplatin combo, at 5 µM)
-4.87% and -19.5%: inhibition ([17]; BGB IC20 combo, at 0.005 µM)
-18% and -28.2%: inhibition ([17]; cisplatin combo, at 5 µM)
36.5% and -51.2%: inhibition ([16]; measured here: with BGB IC20 combination, at 0.5 µM)
-34.3% and -30.8%: inhibition ([15]; measured here: combination with cisplatin, at 0.5 µM, stronger effect = higher value)
inactive: outcome [7] | outcome [14] | outcome [11] | outcome [8] | outcome [13] | outcome [9] | outcome [10] | inhibition ([15]; at 0.5 µM, stronger effect = higher value) -12.1% and -23.4% | inhibition ([16]; at 0.5 µM) 2.74% and -43.1% | inhibition ([17]; at 0.5 µM) -22% and -43% | inhibition ([18]; at 0.5 µM) -11.8% and -20.1%
-26.1% and -41.8%: inhibition ([18]; measured here: with BGB IC20, at 0.5 µM)
-10.4% and -9.47%: inhibition ([18]; single agent, at 5 µM)
-32.7% and -24.5%: inhibition ([17]; BGB IC40 combo, at 0.005 µM)

c1ccc2c(c1)OCC(C1=NCCN1)O2 (stereo not drawn)
inactive: remaining activity [6] 99.1%

CNCC(O)c1ccc(O)cc1 (stereo not drawn)
inactive: fluorescence ratio [1] 0.99 | inhibition [2] -1.09% | inhibition [3] -0.39% | fluorescence ratio [4] 0.96 | outcome [7] | outcome [14] | outcome [11] | outcome [12] | outcome [8] | outcome [13] | outcome [9] | outcome [10] | log fold change Tl+ flux (F380Y/beta4) -0.01 | log fold change Tl+ flux [5] 0.0291 | log fold change Tl+ flux (R275C/beta4) -0.013

CN1CCN(C(=O)O[C@H]2c3nccnc3C(=O)N2c2ccc(Cl)cn2)CC1
inactive: fluorescence ratio [1] 1 | inhibition [2] -4.09% | inhibition [3] -4.29% | fluorescence ratio [4] 1.03 | outcome [14] | outcome [11] | outcome [12] | outcome [13] | log fold change Tl+ flux (F380Y/beta4) -0.00667 | log fold change Tl+ flux [5] -0.0271 | log fold change Tl+ flux (R275C/beta4) 0.00608

NC1=NC(=O)C(c2ccccc2)O1 (stereo not drawn)
inactive: fluorescence ratio [1] 1.02 | inhibition [2] 2.77% | inhibition [3] 1.44% | fluorescence ratio [4] 0.93 | log fold change Tl+ flux (F380Y/beta4) 0.00709 | log fold change Tl+ flux [5] -0.0447 | log fold change Tl+ flux (R275C/beta4) -0.0245

CN[C@@H]1C[C@@H](c2ccc(Cl)c(Cl)c2)c2ccccc21
inactive: fluorescence ratio [1] 0.98 | inhibition [2] -3.56% | inhibition [3] -3.95% | fluorescence ratio [4] 0.97 | remaining activity [6] 118% | log fold change Tl+ flux [5] 0.0738

CC[C@]1(O)CC[C@H]2[C@@H]3CCC4=CCCC[C@@H]4[C@H]3CC[C@@]21C
active: log fold change Tl+ flux (F380Y/beta4) -0.128 | log fold change Tl+ flux [5] 0.141 | log fold change Tl+ flux (R275C/beta4) 0.243
inactive: fluorescence ratio [1] 1.02 | inhibition [2] -2.77% | inhibition [3] 1.44% | fluorescence ratio [4] 1.02
